# Screening data (PubChem BioAssay)
# RMI-FANCM inh = disruptors of RMI1/RMI2 association with MM2 peptide – biochemical, fluorescence polarization, human, primary screen. RMI core complex with F-MM2 peptide; hits give low values. AID 1159607, 2016. FP signal (polarization) at 33 µM. hit rate 0.58% among 70,000; in the data active = FP signal below about 40
# * hit, by the source's call; ! = a repeat was not active. Many of the other results were omitted from the sample, so hits are more common in it than they were.
SMILES,RMI-FANCM inh
N#CCCSc1ccccc1N=Cc1cc(Cl)cc(Cl)c1O,33*
CCOc1ccccc1CN1C(=O)C(NC(C)=O)c2cc(C)cc(C)c21 (stereo unspecified),63
N#Cc1c(-c2ccc3c(c2)OCO3)cc(-c2ccccc2O)[nH]c1=O,76
CSc1scc2c1-c1nc(SCC(=O)C(C)(C)C)ncc1CC2,58
O=C(C1CCCCN1S(=O)(=O)c1ccc(Cl)s1)N1CCCCC1 (stereo unspecified),55
NC(=O)/C=C/c1ccco1,53
Cc1ccc(S(=O)(=O)N=C2C=CC(=NS(=O)(=O)c3ccc(C)cc3)C=C2)cc1,0*
Cc1cc(=O)oc2c(O)c(O)ccc12,66
CC(C)N1C(=O)SC(Nc2ccc(Br)cc2)C1=O (stereo unspecified),59
O=C(O)C1CCCN1C(=O)c1cccs1 (stereo unspecified),62
COc1cc(C(=O)Oc2c(Cl)cc(Cl)cc2C=Nc2cc(C)c(C)cc2C)cc(OC)c1OC,97
CCOC(=O)c1ccc(NC(=O)CCc2c(C)[nH]c(=O)[nH]c2=O)cc1,64
O=[N+]([O-])c1ccc(Cl)c(S(=O)(=O)NCCOc2ccc(-c3cccs3)nn2)c1,57
O=C(CN1CCN(CCN2C(=O)c3cccc4cccc(c34)C2=O)CC1)c1ccc(F)cc1,63
O=C(O)CC1SC(=Nc2ccc(O)cc2)NC1=O (stereo unspecified),62
O=C(c1ccno1)N1CCN(C2c3ccccc3-c3ccccc32)CC1,-13*!
N#C/C(=C\Nc1ccc(S(=O)(=O)N=C(N)N)cc1)c1nc(-c2ccc([N+](=O)[O-])cc2)cs1,104
COc1ccc(OC)c(S(=O)(=O)Nc2cc(Sc3ccccc3)c(O)c3ccccc23)c1,61
Fc1cc2[nH]cnc2cc1Cl,62
COc1ccc(CCNc2cc(C)c(C#N)c3nc4ccccc4n23)cc1OC,52
CC(C)(C)CN/C(C#N)=C(\N)C#N,56
C[C@]12CCC3c4ccc(O)cc4CCC3C1CCC2=O (stereo partly specified),65
O=C(Cc1csc(SCc2ccc(Br)cc2)n1)Nc1nccs1,21*
O=C(CCS(=O)(=O)c1ccc(Cl)cc1)Nc1nnc(-c2ccncc2)o1,66
CS(=O)(=O)N1CCCC(C(=O)N(CC2CCCO2)c2nc3ccccc3s2)C1 (stereo unspecified),65
SMILES,RMI-FANCM inh
Cn1c(SCC(=O)Nc2cccc(C#N)c2)nc2c(-c3ccccc3)c[nH]c2c1=O,69
Cc1ccc(-c2cc(C(=O)N/N=C\c3c(O)ccc4ccccc34)n[nH]2)s1,140
Cc1nc(-c2ccnc(=S)[nH]2)cs1,57
c1csc(-c2ccn[nH]2)c1,55
CCOC(=O)C(=Cc1ccc(-c2ccccc2[N+](=O)[O-])o1)C(=O)OCC,58
Cc1cccc(-c2noc(-c3cc(-c4ccco4)n[nH]3)n2)c1,94
Cc1cccc(NC(=O)CSc2nnc(NC(=O)COc3ccccc3)s2)c1C,53
Nc1c(-c2ccccc2)sc2nc(-c3ccccc3)cc[n+]12,11*
Cc1ccc(-c2ccc(/C=C(\C#N)c3nc4ccccc4s3)o2)c([N+](=O)[O-])c1,60
c1ccc2c(c1)sc1nncn12,54
C=CCN1C(=O)/C(=C\c2cc(C)n(-c3ccc(F)cc3)c2C)C(C(=O)OC)=C1C,31*
O=S(=O)(NCC1CCN(Cc2ccccc2)CC1)c1ccccc1Cl,78
O=C(CSc1nccc(-c2cccs2)n1)c1cc(-c2ccc(Cl)c(Cl)c2)no1,12*
COc1ccc(C(c2sc3ncnn3c2O)N2CCN(Cc3ccccc3)CC2)cc1OC (stereo unspecified),52
Cc1ccc(S(=O)(=O)OCC2C=CC(COS(=O)(=O)c3ccc(C)cc3)C2)cc1 (stereo unspecified),64
Cn1c2c(c(=O)n(C)c1=O)C(c1cccc(F)c1)C1=C(CC(C)(C)CC1=O)N2 (stereo unspecified),-8*
OCCOCCNc1nc(-c2ccccc2)nc2sc(-c3ccccc3)cc12,70
Cc1cc(NC(=O)C(=O)NCC2CCN(Cc3ccccc3)CC2)c2ccccc2n1,72
Cc1ccc(S(=O)(=O)N(CC(=O)NCc2ccc3c(c2)OCO3)C(=O)N2CCN(C)CC2)cc1,54
CCN1CCc2c(sc(NC(=O)c3ccn(C)n3)c2-c2nc3ccccc3s2)C1,125
Cc1c(C(=O)NCCOc2cccc(C(F)(F)F)c2)cccc1[N+](=O)[O-],61
CCOC(=O)/C(C#N)=C/c1ccc(OC)s1,55
COc1cccc(C(=O)Nc2cc(-c3ccco3)nn2-c2nc(C)c(C)c(=O)[nH]2)c1OC,56
O=C1NC(=S)/C(=C/c2ccc(-c3ccccc3[N+](=O)[O-])o2)S1,9*
Cc1cc(-c2nc3cccnc3s2)ccc1NC(=O)c1ccc2ccccc2n1,1*
SMILES,RMI-FANCM inh
Cc1ccc(C)c(S(=O)(=O)N=C2C=C(Cl)C(=O)c3ccccc32)c1,20*
O=C(/C=C\c1ccco1)/C=C/c1ccc(-c2ccc(Br)cc2)o1,8*
O=[N+]([O-])C1=Cc2cc(Cl)ccc2OC1c1ccccc1Cl (stereo unspecified),45
O=C(Cn1cnc(-c2ccc(F)cc2)cc1=O)N1CCN(CCc2ccccc2)CC1,65
COc1ccc(-c2ccc(N3CCN(C(=O)C4CC4)CC3)nn2)cc1OC,70
O=C1/C(=C/c2cccnc2)SC(=S)N1c1ccccc1F,61
CSc1scc2c1C(=O)/C(=C/N(C)C)CC2,33*
c1ccc2[nH]c(C3CCCN3)nc2c1 (stereo unspecified),60
